High-throughput results deposited in PubChem by National Center for Advancing Translational Sciences (NCATS).
Only a selection was taken, and hits are over-represented in it overall.
LmPK inh = blocks Leishmania mexicana pyruvate kinase activity | Q27686 | purified LmPK, Kinase-Glo ATP luminescence, 1 h | Potency, µM (highest dose often 57.5 µM), inactives show top-dose activity change, negative = inhibition, hits mostly inhibitors | 290,000 compounds, 0.37% hits | AID 1721; further: potency means the concentration at half of the fitted maximal effect; on the % scale 0 is the no-effect control and ±100 the full control effect
Target sequence (Q27686 whole entry, looked up): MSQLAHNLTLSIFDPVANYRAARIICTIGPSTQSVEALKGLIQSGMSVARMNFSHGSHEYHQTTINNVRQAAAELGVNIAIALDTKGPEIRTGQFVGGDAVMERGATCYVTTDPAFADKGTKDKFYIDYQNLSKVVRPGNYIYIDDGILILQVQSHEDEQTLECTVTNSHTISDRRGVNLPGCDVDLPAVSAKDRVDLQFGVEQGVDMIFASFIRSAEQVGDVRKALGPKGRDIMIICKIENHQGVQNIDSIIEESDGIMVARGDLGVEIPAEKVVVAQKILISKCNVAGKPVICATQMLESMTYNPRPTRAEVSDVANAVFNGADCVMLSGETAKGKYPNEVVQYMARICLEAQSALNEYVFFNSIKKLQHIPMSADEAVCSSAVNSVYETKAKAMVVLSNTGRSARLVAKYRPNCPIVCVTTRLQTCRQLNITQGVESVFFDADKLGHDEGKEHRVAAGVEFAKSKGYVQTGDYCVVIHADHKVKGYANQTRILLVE
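0.1 nM LmPK, 0.5 mM PEP, 0.1 mM ADP; 50 mM imidazole pH 7.2, 7 mM MgCl2, 50 mM KCl; 1 h RT. Kinase-Glo luminescence readout, normalized to no-enzyme (full inhibition) and uninhibited wells.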
CHX counter = counter-screen hit for Shiga toxin inhibitors, cycloheximide | cell reporter, cycloheximide protein synthesis inhibition counterscreen | max response, % | 300,000 compounds, 12% hits; in the data active means max response mostly above about 13%, no sharp cut-off; inactive means mostly below about 14%; further: read at 38.3 µM for the half of the compounds with a filed dose; 0% is about no effect
Sm TGR block = inhibitors of Schistosoma mansoni thioredoxin glutathione reductase. purified TGR, DTNB reduction, TNB absorbance 405 nm. Q962Y6. 360,000 compounds, 3% hits. Potency, µM (series often up to 114 µM), inactives show at the top dose activity change, negative = inhibition, hits mostly inhibitors; further: potency means the concentration at half of the fitted maximal effect; on the % scale 0 is the no-effect control and ±100 the full control effect; nearly all actives have a fitted effect of over 60% in size
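Kinetic colorimetric format: TGR-catalysed, NADPH-driven DTNB reduction monitored via TNB absorbance. Enzyme dispensed at 20 nM; compound exposure 15 min at room temperature before reaction start.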
Giardia FBPA inh = blocks Giardia fructose-bisphosphate aldolase activity | A8B2U2 | purified Giardia FBPA | Potency, µM (doses to about 59.6 µM), for the others: at the highest dose activity, negative = inhibition, most hits filed as inhibitors | 290,000 compounds, 0.71% hits; further: potency means the concentration at half of the fitted maximal effect; on the % scale 0 is the no-effect control and ±100 the full control effect; nearly all actives have a fitted effect of over 55% in size
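40 nM FBPA preincubated 10 min at RT with compound (up to 57.5 uM final), then substrate plus GAPDH/TPI/NAD/arsenate coupling and diaphorase/resazurin added. Fluorescence read after 20 min at RT, 525/598 nm.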
TbPYK inhibitor = inhibitors of Trypanosoma brucei pyruvate kinase; Potency, µM (series often up to 76.8 µM), for inactives: at the top dose activity, negative = inhibition, most hits filed as inhibitors; TbPYK enzyme, Kinase-Glo Plus ATP luminescence, 45 min; 410,000 compounds, 0.12% hits; AID 624173; Q57TT1; further: potency means the concentration at half of the fitted maximal effect; on the % scale 0 is the no-effect control and ±100 the full control effect; nearly all actives have a fitted effect of over 50% in size
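In this concentration-response screen, enzyme-free wells defined baseline while DMSO plates tracked drift. Each reaction combined TbPYK, substrate, compound and 130 uM ADP for 45 min at room temperature. Kinase-Glo Plus luminescence gave the signal.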
Shiga inhibitor = Shiga toxin inhibition. Vero cells, Shiga toxin protein synthesis inhibition reporter. inhibition, % at 38.7 µM. 290,000 compounds, 9.2% hits; in the data active means inhibition mostly above about 28%, no sharp cut-off; inactive means mostly below about 43%; further: 0% is about no effect
The depositor's hits bear a star; [ ] = remark or other dose. Unless noted, the call rests on the fitted dose curve; in most records, active means well fitted curve in the direction sought with a large enough effect; inconclusive means small, poorly fitted or top-dose-only effect, or another doubt; inactive means no such curve, though single readings can be large; an effect the other way counts as inactive or inconclusive.

Screening Cc1ccc(S(=O)(=O)C(CNC(=O)C(=O)NCc2ccc(Cl)cc2)c2cccs2)cc1 (centres undefined) returned Sm TGR block 22µM* and TbPYK inhibitor 1%.
For O=C1OC(c2cc(I)c(O)c(I)c2)(c2cc(I)c(O)c(I)c2)c2ccccc21 the results were CHX counter 1, Giardia FBPA inh -11%, TbPYK inhibitor -15% and Shiga inhibitor -2.
For COc1cccc(CNC(=O)C2CCC(CNS(=O)(=O)c3cccc4cccnc34)CC2)c1 (centres undefined) the results were LmPK inh 2%, CHX counter 8, Sm TGR block 0%, TbPYK inhibitor 0% and Shiga inhibitor 7.
O=C(On1c(-c2ccccc2)nc2ccccc2c1=O)c1ccco1 was read as LmPK inh 0%, CHX counter 7, Sm TGR block 6.3µM*, Giardia FBPA inh inconclusive, TbPYK inhibitor -1% and Shiga inhibitor -4.
COc1ccc(NC(=O)Cn2c(=O)oc3cc(S(=O)(=O)N4CCCCCC4)ccc32)cc1OC was read as Sm TGR block 6% and TbPYK inhibitor -3%.
`CCCCC/C=C\CC(O)/C=C/c1cccc(CC(O)CCCCO)n1` (centres undefined) gave Giardia FBPA inh 0%.
Screening COc1ccccc1CNC(=O)CCCCn1c(=O)c2ccccc2n(Cc2ccccc2C)c1=O returned Sm TGR block -8% and TbPYK inhibitor -10%.
CC(C)(C)NC(=O)NC(=O)COC(=O)C1CCN(S(=O)(=O)c2cccs2)CC1 was read as Sm TGR block -1% and TbPYK inhibitor 2%.
For CCc1ccc2oc(-c3cc(N=Cc4cccc(OC)c4O)ccc3O)nc2c1 the results were LmPK inh -25%, CHX counter 29*, Sm TGR block -11%, Giardia FBPA inh 13%, TbPYK inhibitor -9% and Shiga inhibitor 104*.
`COc1cc2c(cc1CNC[C@H]1O[C@@H](n3ccc(N)nc3=O)[C@H](O)[C@@H]1O)OCO2` gave TbPYK inhibitor -12%.
`CN(C)S(=O)(=O)c1cccc(NC(=O)c2cc3ccccc3o2)c1` gave LmPK inh 3%, CHX counter 57*, Sm TGR block 0%, Giardia FBPA inh -15% and Shiga inhibitor 54.
Screening Cc1ccc(OCC(=O)NCC2(N3CCN(C)CC3)CCCCC2)cc1C returned Sm TGR block 2% and TbPYK inhibitor 5%.
`CC(NC(=O)Nc1ccc(Cl)cc1)C1CCCO1` (centres undefined) gave LmPK inh -6%, CHX counter 8, Sm TGR block 20%, Giardia FBPA inh -2%, TbPYK inhibitor -6% and Shiga inhibitor 20*.
Screening CCC(=O)NNc1nc2c(C)cccc2s1 returned LmPK inh 12%[11.5 µM], CHX counter 1, Sm TGR block 2%, Giardia FBPA inh 6%, TbPYK inhibitor -5% and Shiga inhibitor -7.
Screening Oc1cc[c]([Hg][Cl])cc1 returned TbPYK inhibitor 1.4µM*.
Screening CCCCC(=O)Nc1ccc(NC(=O)C(C)C)cn1 returned LmPK inh -1%, CHX counter 26*, Sm TGR block -2%, Giardia FBPA inh -1%, TbPYK inhibitor 2% and Shiga inhibitor 73*.
`Cc1cccc(C(=O)Nc2cccc(OCc3cc(=O)n4ccccc4n3)c2)c1` gave Sm TGR block -2% and TbPYK inhibitor -4%.
